Laboratory results published in PubChem BioAssay (NCI).
This is part of a sample that, as a whole, favours compounds with a hit. Of some 83,000 tested, about 20% had one in any assay.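 How to read the values: 0–100, growth inhibition (40 = 60% inhibited); 0, no net growth; -100 to 0, cell death (-40 = 40% of starting cells died; -100 = all dead).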 Values without a mark were called inactive. The source made the active and inactive calls. Rule for the calls: active = growth percent below 10; inactive = the rest.

Experiments:
Experiment in all cases: NCI-60 one-dose screen, 48 h (100 = growth as untreated, 0 = no growth, -100 = all killed)
Conditions in all cases: 10 µM unless noted
HCT-15 colon = system: HCT-15 colon
HT29 colon = system: HT29 colon
SNB-75 CNS = system: SNB-75 CNS
SNB-19 CNS = system: SNB-19 CNS
U251 CNS = system: U251 CNS
PC-3 prostate = system: PC-3 prostate
SK-MEL-5 melanoma = system: SK-MEL-5 melanoma
UACC-62 melanoma = system: UACC-62 melanoma
LOX IMVI melanoma = system: LOX IMVI melanoma
SK-MEL-28 melanoma = system: SK-MEL-28 melanoma

Compound | growth (HCT-15 colon) | growth (HT29 colon) | growth (SNB-75 CNS) | growth (SNB-19 CNS) | growth (U251 CNS) | growth (PC-3 prostate) | growth (SK-MEL-5 melanoma) | growth (UACC-62 melanoma) | growth (LOX IMVI melanoma) | growth (SK-MEL-28 melanoma)
Nc1nn2c(-c3cc4ccccc4oc3=O)ccnc2c1N=Nc1ccccc1 | 82.5% | 124% | 40% | 4.86% (active) | 6.17% (active) | 82.5% | 67.6% | 92.7% | 34% | 90.2%
CCOC(=O)/C(F)=C/C1CC1C1CCN(C(=O)OC(C)(C)C)CC1 (stereo not given) | 89.2% | 77.9% | 93.9% | 96.5% | 99.8% | 96.3% | 69.3% | 93.6% | 103% | 119%
COc1ccc(C(=O)NNC(=O)CSc2nc3sc4c(c3c(=O)n2-c2ccc(Cl)cc2)CCCC4)cc1 | 76.3% | 91.2% | 44.5% | 63.3% | 42.3% | – | 46.8% | 26.1% | 55.5% | 72.5%
CCOc1ccccc1[C@H]1C(C(=O)c2ccc(Cl)cc2)C2(N[C@@H]1c1ccccc1)C(=O)Nc1ccc(Br)cc12 (stereo not given in full) | -5.64% (active) | -62.1% (active) | 44.4% | 17.1% | 0.419% (active) | – | -89.3% (active) | -46.8% (active) | -100% (active) | -23.4% (active)
C=CCn1c(O)c(N=Nc2nc(-c3cc4ccccc4oc3=O)cs2)c2ccccc21 | 98.4% | 17.2% | -25% (active) | 38.7% | 13.3% | – | 33.3% | 52.6% | 70.1% | 49.8%
COc1ccc(NC(=O)Cn2c(/C=C/c3cccc(OC)c3)nc3ccccc3c2=O)cc1 | 70.9% | 51.8% | -34.5% (active) | 56.4% | -26.5% (active) | – | 92.7% | 57.8% | 22.4% | 89.3%
Cc1cccc(-c2ccccc2Oc2ccc3nnc(Cl)n3n2)c1 | 99.6% | 107% | 89.4% | 97.8% | 94.6% | – | 98.5% | 96.8% | 93.7% | 107%
Fc1ccc(Nc2nnc(-c3c[nH]c4ccccc34)o2)cc1 | 66.7% | 102% | 88.9% | 85% | 84.8% | – | 91.4% | 77.8% | 72.2% | 106%
COc1nc(N)ncc1-c1ccc2ncnc(N3CCc4cc(F)c(Cl)cc43)c2c1 | 23.7% | 36.7% | -52.7% (active) | 1.32% (active) | -44.9% (active) | 66.3% | 57.5% | 50% | 14.5% | 31.3%
C=CC(=O)N1CCN(c2ccc3nc4c(nc3c2C(F)(F)F)C(=O)c2ncccc2C4=O)CC1 | 1.18% (active) | 11.8% | 82.3% | 32.3% | -17.3% (active) | – | -98.6% (active) | -60% (active) | -8.11% (active) | 30.5%
CCN1C(=O)N(CC)C2NNC(Sc3c(C(=O)O)c4ccccc4n(CC(C)C)c3=O)=NC21 (stereo not given) | 7.04% (active) | -8.58% (active) | 34.4% | 17% | 10.7% | 29.9% | 2.31% (active) | 14.7% | 16.5% | 54.4%
Cc1ccc(C2CC(c3ccc(NC(=O)Nc4ccccc4)cc3)=NN2c2ccc(S(C)(=O)=O)cc2)cc1 (stereo not given) | -84.4% (active) | -55.7% (active) | 56.9% | 4.8% (active) | -63.5% (active) | 1.02% (active) | -99.9% (active) | -80.3% (active) | -100% (active) | -89.4% (active)
COc1ccc2[nH]c(O)c(N=Nc3nc(-c4ccc(Br)cc4)cs3)c2c1 | 2.5% (active) | 12.8% | -41.4% (active) | 36.4% | -39.5% (active) | 21% | 35.1% | 18.7% | 4.53% (active) | 15.4%
CCOC(=O)/C(F)=C/C1CC1CCc1ccc(OCC)cc1 (stereo not given) | 70.6% | 58.5% | 81.3% | 95.4% | 104% | – | 63.7% | 87.5% | 97.9% | 110%
CCCSc1nnc(-c2c(C)nc3sccn23)o1 | 65.8% | 101% | 91.5% | 81.2% | 87.5% | – | 81.6% | 69.1% | 88.9% | 106%
C[C@@H](Nc1c(C#N)cnc2ccc(-c3cnc4[nH]ncc4c3)cc12)c1ccccc1 | 8.64% (active) | 79.5% | -26.9% (active) | 30.7% | 23.4% | – | -67.5% (active) | -16% (active) | 16% | 15.4%
COc1cc2cc(C(=O)N3C[C@@H](CCl)c4c3cc(OC(=O)N(CCC(=O)N3CCN(C)CC3)C3CCCCC3)c3ccccc43)[nH]c2c(OC)c1OC | -34.5% (active) | -34.5% (active) | -75.7% (active) | -5.79% (active) | -63.4% (active) | -17.8% (active) | -99.2% (active) | -94.5% (active) | -96.6% (active) | -97.5% (active)
O=C(N/N=C/c1ccc(Cl)o1)c1[nH]c2ccc(Br)cc2c1-c1ccccc1 | -33.9% (active) | -34.6% (active) | -32.9% (active) | 9.24% (active) | -89.9% (active) | 15.7% | -74.7% (active) | 3.42% (active) | -58.2% (active) | 2.44% (active)
CS(=O)(=O)Nc1cncc(-c2ccc3ncnc(NCc4ccccc4)c3c2)c1 | 64.3% | 65.1% | 5.11% (active) | 39% | 22.1% | 42.1% | -82.9% (active) | 29.2% | 35.9% | 40.3%
CCc1ccccc1NC(=O)N/C(N)=N/c1nc2ccccc2s1 | 0.728% (active) | -25% (active) | 3.91% (active) | 9.49% (active) | -18.9% (active) | 21.8% | -59.1% (active) | 13.8% | -53.7% (active) | 38%
